Data published in ChEMBL document CHEMBL1157539, “Thousands of chemical starting points for antimalarial lead identification” (Nature, 2010).

These compounds were tested on Plasmodium falciparum (assay: GSK_TCMDC: Inhibition of Plasmodium falciparum Dd2 in whole red blood cells, using parasite LDH activity as an index of growth. Test compounds present at 2uM).
Type: functional

SMILES	Inhibition [%]
CC(C)c1ccc(CN2CCC(CNC(=O)c3cc(-c4ccc(N(C)C)cc4)cs3)C2)cc1.O=C(O)C(F)(F)F (stereo unspecified)	32
O=C(/C=C/c1ccc(Cl)c(Cl)c1)NCCCCCN1CCCN(C(=O)Nc2cccc(C(F)(F)F)c2)CC1	0
NC1CCN(Cc2ccc(-c3ccc(-c4nc5cc(F)ccc5[nH]4)s3)cc2)C1.O=C(O)C(F)(F)F (stereo unspecified)	98
CS(=O)(=O)O.FC(F)(F)COc1ccc2ccccc2c1CCNCCCCNCCc1c(OCC(F)(F)F)ccc2ccccc12	53
O=C(Nc1ccc(C(=O)Oc2ccc(-c3ccccc3)cc2)cc1)N[C@@H](Cc1ccc(O)cc1)C(=O)NC1CCN(Cc2ccc(O)cc2)C1.O=C(O)C(F)(F)F (stereo partly specified)	60
Cc1noc(C)c1-c1cccc(CNCc2ccc(-c3ccc(-c4nc5cc(C(F)(F)F)ccc5[nH]4)s3)cc2)c1.O=C(O)C(F)(F)F	99
CN(C)CCNCc1ccc(-c2ccc3c(Nc4ccc(F)cc4Cl)ccnc3c2)o1	100
N=C(N)NC(=O)Nc1ccc(Cl)c(Cl)c1	13
CCNc1cc(C)nc(Nc2ccc(NC(=O)C3CCCC3)cc2)n1	69
CCC(CSC1CCCCC1)N(C)CCN(C)C(CC)CSC1CCCCC1.Cl (stereo unspecified)	98
O=C(Nc1ccccc1Cc1ccccc1)c1ccccc1C(F)(F)F	85
COC(=O)c1cccc(CNCc2cccc(-c3ccc(-c4nc5cc(C(F)(F)F)ccc5[nH]4)cc3)c2)c1.O=C(O)C(F)(F)F	83
CC(C)CCCC(C)(C)NC[C@@H](O)[C@H](Cc1ccccc1)NC(=O)c1cccc(OCC2CC2)c1	91
CC1CN(Cc2csc(Nc3ccccc3)n2)CC(C)O1 (stereo unspecified)	81
O=C(COc1ccc(F)cc1)NC1CCN(c2ccnc3cc(Cl)ccc23)C1.O=C(O)C(F)(F)F (stereo unspecified)	100
CCN(CC)CCN(Cc1ccc(-c2ccc(C(F)(F)F)cc2)cc1)C(=O)Cn1c(SCc2ccc(F)cc2)nc(=O)c2ccccc21.O=C(O)C(O)C(O)C(=O)O	48
Cl.c1ccc(Oc2ccc(Nc3ccnc4cc(-c5ccc(CN6CCNCC6)o5)ccc34)cc2)nc1	99
Cc1nc(C)c(-c2ccc(S(=O)(=O)c3ccc(Cl)cc3)cc2)c(O)c1Cl	96
Cc1nc(-c2cccc(Nc3nccc(NCC(O)c4ccc(C(F)(F)F)cc4)n3)c2)cs1 (stereo unspecified)	99
CN1CCCN(Cc2cccc(-c3cccc(NC(=O)c4ccc(Cl)cc4)c3)c2)CC1.O=C(O)C(F)(F)F	44
CCNC(=O)Nc1cccc(-c2cccc(-c3nc4cccc(C)c4[nH]3)c2)c1	31
CCCCCCNc1cc(C)nc(NC(=N)Nc2cccc(C(F)(F)F)c2)n1	100
COc1ccc(Br)cc1/C=C/C(=O)Nc1cccc(C2CCCN(C)C2)c1.O=CO (stereo unspecified)	30
Cc1cccc2nc(-c3ccc(-c4cccc(C(=O)N5CCCCC5C(C)O)c4)s3)[nH]c12 (stereo unspecified)	53
Cc1cc(C2CCN(CCCCNC(=O)c3ccc(-c4ccc(C(F)(F)F)cc4)cc3)CC2)c(C)cc1OCCO	3
COc1ccc(Nc2nc(N3CCCC3)c3ccccc3n2)cc1.Cl	98
